High-throughput results: PubChem BioAssay, several laboratories
In the library only some 4% were active in any assay of this set; here they are far more common.
RecA splice inh = Mtb RecA intein splicing inhibition; cell-free RecA intein splicing, fluorescence; inhibition, % (test concentration not listed); actives 0.75% (n = 290,000); P9WHJ3; in the data active = inhibition above about 30%;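 note: 0% = vehicle wells and 100% = reference inhibitor control wells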
GDH-TPI counter = inhibits GDH-TPI coupling enzymes, artifact for Mtb FBA screen; GDH-TPI coupled enzyme counterscreen, NADH absorbance; inhibition, % at 4.8 µM; actives 1.2% (n = 360,000); AID 588335; in the data active = inhibition above about 30%;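 note: 0% = DMSO wells and 100% = wells lacking the enzyme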
Mtb FBA inh = Mtb fructose-bisphosphate aldolase inhibition; purified M. tuberculosis FBA, fluorescence read-out; inhibition, % at 1 µM; actives 2.3% (n = 360,000); in the data active = inhibition above about 27%;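 note: 0% = vehicle and 100% = reference inhibitor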
Rv3671c protease = Rv3671c (M. tuberculosis) protease inhibition; P9WHR9; inhibition, % at 5.96 µM; actives 0.048% (n = 320,000); in the data active = inhibition above about 38%;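 note: extracellular domain of Rv3671c used as enzyme; 0% = enzyme with DMSO and 100% = no enzyme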
Target sequence (P9WHR9 whole entry, looked up, the tested form may be a part): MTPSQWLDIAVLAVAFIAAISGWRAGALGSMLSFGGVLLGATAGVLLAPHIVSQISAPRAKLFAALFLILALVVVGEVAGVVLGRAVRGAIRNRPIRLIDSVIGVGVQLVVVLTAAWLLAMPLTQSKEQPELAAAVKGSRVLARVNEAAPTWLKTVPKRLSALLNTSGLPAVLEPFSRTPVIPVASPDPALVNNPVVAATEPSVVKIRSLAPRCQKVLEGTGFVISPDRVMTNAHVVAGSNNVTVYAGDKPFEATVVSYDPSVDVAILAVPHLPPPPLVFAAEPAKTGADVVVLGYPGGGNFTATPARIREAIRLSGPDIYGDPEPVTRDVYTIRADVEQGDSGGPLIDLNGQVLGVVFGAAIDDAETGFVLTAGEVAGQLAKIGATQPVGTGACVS
Mtb bLac sens = beta-lactam sensitization of Mtb H37Rv | M. tuberculosis H37Rv growth with meropenem, percent inhibition | inhibition, % at 25 µM | actives 0.27% (n = 330,000) | AID 434955; call rule not given here;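 note: growth measured after seven days incubation then overnight dye step; 0% = bacteria only wells and 100% = bacteria with antibiotic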
UGM FP inh = blocks M. tuberculosis UGM enzyme; P9WIQ1; purified UGM, fluorescence polarization probe displacement; inhibition, % at 10 µM; actives 0.06% (n = 320,000); AID 504406; in the data active = inhibition above about 10%, passing the limit was not always enough
The depositor's hits bear a star; ? = inconclusive; . = no result given; + = active, no number.

SMILES	RecA splice inh	GDH-TPI counter	Mtb FBA inh	Rv3671c protease	Mtb bLac sens	UGM FP inh
COP(=O)(OC)c1nc(-c2ccc(C)cc2)oc1N1CCCCC1	-4	16	+	3	7	3
CC(C)(CNc1ccc(C(F)(F)F)cc1[N+](=O)[O-])N1CCOCC1	3	6	-4	1	1	-2
CCOc1ccc(/C=C2\NC(=S)NC2=O)cc1	4	23	2	-13	-3	0
CCOP(=O)(OCC)c1nc(/C=C/c2ccccc2)oc1NCc1ccccc1	-4	37*	+	4	-6	-2
Oc1[nH]c2ccccc2c1N=NC(=S)NCC1CCCO1 (stereo unspecified)	10	21	-8	0	46	-1
CCCOC(=O)c1ccc(NC(=O)Oc2ccccc2)cc1	3	11	0	-3	-2	1
CCOC(=O)c1sc(NC(=O)c2ccco2)nc1-c1ccccc1	-1	35*	1	15	0	1
Cc1c(OCC(=O)N[C@@H](Cc2ccccc2)C(=O)O)ccc2c3c(c(=O)oc12)CCC3	5	11	26	0	-14	2
CCc1ccccc1-n1nnnc1SCC(=O)Nc1ccc(N2CCN(C)CC2)cc1	5	5	2	2	?	0
CC1(CCc2ccccc2)NC(=O)N(CC(=O)N2CCCCCC2)C1=O (stereo unspecified)	0	-6	1	-4	0	1
COC(=O)c1ccccc1NC(=O)c1nc(S(=O)(=O)Cc2ccccc2)ncc1Cl	2	3	-1	-3	1	1
CC(C)n1c(=O)nc(-c2ccccc2)c2cc3c(cc21)OCO3	.	6	1	.	.	.
COc1ccccc1/C=C/C=N/NC(=O)CCn1cnc2ccccc21	2	33*	0	4	-5	-2
Cc1cc(/C=C(\C#N)C(=O)NCc2ccco2)c(C)n1-c1cccnc1	-9	31*	-1	-2	-6	-1
Cc1ccc2nc3c(cc(C#N)c(=N)n3Cc3cccnc3)c(=O)n2c1	-27	.	.	-4	0	-1
O=c1c2ccccc2[nH]c2ccc(F)cc12	-180	5	156*	-4	5	1
C/C(=N\Nc1ccc(C(=O)O)cc1)c1ccc(Br)cc1	-3	56*	2	-3	11	0
CCCc1[nH]nc2c1C(c1ccc(OCCN3CCOCC3)c(OC)c1)C(C#N)=C(N)O2 (stereo unspecified)	32*	10	5	7	0	4
CCN(CC)CCCNC(=O)c1cn(CC)c2cc(N3CCN(C(=O)c4ccco4)CC3)c(F)cc2c1=O	-1	20	54*	-3	3	2
CC(=O)Oc1ccc2c3c(c(=O)oc2c1)CCCC3	3	2	195*	-6	8	0
O=c1oc2cc(O)ccc2cc1-c1nc2ccccc2o1	.	.	+	.	.	.
CCOc1cc(/C=N/N=C2/NC(=O)C(CC(=O)O)S2)ccc1OCc1ccc(Cl)cc1 (stereo unspecified)	5	32*	-13	-8	16	2
COCCOC(=O)c1c(C)oc2ccc(OC(=O)c3ccco3)cc12	24	2	-1	2	92	-2
O=C1NCCc2c1[nH]c1ccccc21	1	-4	27*	1	-3	1
CCOC(=O)c1sc2ncnc(Nc3cccc(C(=O)O)c3)c2c1C	.	10	0	2	-2	2
SMILES	RecA splice inh	GDH-TPI counter	Mtb FBA inh	Rv3671c protease	Mtb bLac sens	UGM FP inh
COc1ccc([C@@H]2CC(=O)c3c(O)cc(O[C@@H]4O[C@H](CO[C@@H]5O[C@@H](C)[C@H](O)[C@@H](O)[C@H]5O)[C@@H](O)[C@H](O)[C@H]4O)cc3O2)cc1O	-5	8	5	-10	-12	4
CC1Oc2ccc(C#N)cc2N(Cc2ccccc2OC(F)(F)F)C1=O (stereo unspecified)	.	10	-2	.	.	.
Cc1cc(N)n(-c2ccc(C)c(C)c2)n1	2	7	2	1	10	0
O=C(Nc1ccc2oc(-c3ccccc3)nc2c1)C1CCCO1 (stereo unspecified)	-3	12	+	4	5	1
CCCCCCn1c(=O)n2n(c1=O)C[C@]1(OC(=O)Nc3c(C)noc3C)CN(S(=O)(=O)c3ccc(C)cc3)C[C@]1(O)C2	.	-3	-2	.	.	.
O=C(Nc1ccnn1C1CCN(Cc2c[nH]c3ccccc23)CC1)c1ccccc1	0	-2	0	-5	4	-3
N#Cc1nc(-c2ccc(Cl)cc2)oc1NCC1CCCO1 (stereo unspecified)	-2	1	154*	-1	-4	1
CN(C)CCNc1nc(-c2ccccc2CO)c2sccc2n1	.	8	13	.	.	.
N#CC(C#N)=C1C=CC=CN1/C(=C\c1ccco1)C(=O)c1ccccc1	.	34*	3	-29	1	-1
CC(=O)c1cccc(NC(=O)C2Cc3c(-c4ccc5c(c4)OCO5)ccnc3O2)c1 (stereo unspecified)	.	13	15	.	.	.
CCOC(=O)c1ccc(NS(=O)(=O)c2c(C)nc3sccn3c2=O)cc1	-2	35*	2	-6	-3	2
COc1cc(-c2c(C#N)c(N)nc3c2CCCC3)ccc1O	0	9	9	-3	-7	2
COc1ccc(CC(=O)Oc2ccccc2C)cc1	3	4	1	12	8	2
CCOC(=O)CN1N=C(/C=C/c2ccccc2)CCC1=O	2	17	5	-4	-6	1
COCc1ccc(-c2ccc3c(c2)c(C#Cc2ccsc2)c(-c2cc(OC)cc(OC)c2)n3C)cc1	.	33*	3	-5	-5	0
COc1ccc(OC)c(/C=N/NC(=O)Cn2ccnc2C)c1	-2	14	165*	10	-6	-3
O=C(NN=Cc1ccccc1C(=O)O)c1cccc(S(=O)(=O)Nc2cccc(C(F)(F)F)c2)c1	.	-4	0	-81	-4	9
COc1cc2cc(C(=O)Nc3ccc4c(c3)OCCO4)[nH]c2cc1OC	7	36*	2	7	14	1
COc1ccc(/C=N/Nc2cc(C)nc(-n3nc(C)cc3C)n2)c(OC)c1	0	37*	0	-6	98	-3
COc1cc(-c2nnc(-c3ccco3)o2)ccc1OCc1ccccc1	0	8	121*	-3	95	-1
Cc1c(C(=O)NCc2ccc(C(F)(F)F)cc2)sc(=O)n1Cc1ccc(S(=O)(=O)N(C)C)cc1	.	-4	-2	.	.	.
O=C(NC(=S)/C(=C1\CCCCCN1)[N+](=O)[O-])c1ccccc1	.	21	-1	-1	2	1
CC(=O)CC1(OC(C)=O)C(=O)N(C)c2ccccc21 (stereo unspecified)	9	-5	-1	-1	100	-3
Cc1cc(C)n2nc(SCc3ccccc3F)nc2n1	-5	-4	+	-14	6	-2
